# Screens (PubChem)
# APOBEC3A inh = APOBEC3A ssDNA deaminase inhibitors, primary screen, selectivity assay for APOBEC3G inhibitor project, biochemical, FAM/TAMRA oligo cleavage fluorescence; recombinant A3A, FAM/TAMRA ssDNA deamination fluorescence; inhibition, % at 20 µM; 330,000 compounds, 0.41% hits; AID 493011, 2011;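 active means at least 40% inhibition at 20 µM here, with at most 30% in a related deaminase screen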;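 further: plate controls were A3A with DMSO for no effect and wells lacking A3A enzyme for full effect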
# Target sequence (P31941 whole entry, looked up): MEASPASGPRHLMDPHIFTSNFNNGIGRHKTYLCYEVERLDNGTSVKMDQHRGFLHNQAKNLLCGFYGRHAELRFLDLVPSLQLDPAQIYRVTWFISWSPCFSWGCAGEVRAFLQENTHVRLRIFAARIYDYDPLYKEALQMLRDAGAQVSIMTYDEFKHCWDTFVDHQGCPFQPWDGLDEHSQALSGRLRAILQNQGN
# ALR H2O2 inh = inhibitors of human ALR sulfhydryl oxidase, primary screen, biochemical, H2O2 detection, HRP-luminol luminescence, single point | FAD-linked sulfhydryl oxidase ALR (Homo sapiens), P55789 | 290,000 compounds, 3.8% hits | purified ALR, DTT oxidation | inhibition, % (concentration not given with the values);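 active means mean replicate inhibition above about 79%, with every replicate also reaching it, limit read from the data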
# rCAG RNA binder = binders of r(CAG) RNA repeats, primary screen, biochemical, fluorescence | r(CAG) RNA repeat, TO-PRO-1 dye displacement fluorescence | inhibition, % at 3 µM | AID 651821, 2012 | 370,000 compounds, 1.3% hits;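 active means inhibition above the plate cutoff, the mean of all test compounds on that plate plus 3 SD, cut at about 35% in these data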;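 further: 0% = DMSO alone and 100% = 100 µM mitoxantrone as full dye displacement; higher means more dye released from RNA so lower well fluorescence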
# APOBEC3G inh = APOBEC3G DNA deaminase inhibitors, primary screen, biochemical, fluorescence, single-stranded DNA substrate, uHTS; inhibition, % at 20 µM; 330,000 compounds, 0.28% hits; recombinant A3G, ssDNA deamination FAM/TAMRA fluorescence;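 active means inhibition of at least 40% at 20 µM, with no more than 30% in the related APOBEC3A deaminase screen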;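 further: plate controls were DMSO wells with A3G for no effect and wells lacking A3G enzyme for full effect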
# Target sequence (Q9HC16 whole entry, looked up): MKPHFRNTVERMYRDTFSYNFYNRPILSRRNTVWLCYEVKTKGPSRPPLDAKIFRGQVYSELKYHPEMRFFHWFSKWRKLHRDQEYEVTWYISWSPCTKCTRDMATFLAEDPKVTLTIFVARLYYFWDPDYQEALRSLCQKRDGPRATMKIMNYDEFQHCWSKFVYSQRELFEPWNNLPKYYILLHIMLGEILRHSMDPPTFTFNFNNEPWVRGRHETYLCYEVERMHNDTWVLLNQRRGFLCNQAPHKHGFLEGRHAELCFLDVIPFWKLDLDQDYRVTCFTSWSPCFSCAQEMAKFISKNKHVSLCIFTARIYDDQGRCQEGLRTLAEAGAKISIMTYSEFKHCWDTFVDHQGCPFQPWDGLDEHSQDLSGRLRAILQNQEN
# aDG glyco up = activators of alpha-DG glycosylation, primary screen, uHTS, Pro5-aDG cells, AlphaScreen; alpha-DG glycosylation AlphaScreen (IIH6); 0% Pro5, 100% B10-LARGE cell signal; 360,000 compounds, 0.22% hits; activation, % at 10 µM; AID 624168, 2012;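 active means activation of at least 8% versus controls, or a plate z-score of at least 8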;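 further: Pro5 are CHO cells carrying HIG-tagged alpha-DG that lacks glycosylation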
# PHOSPHO1 inh = PubChem AID 1565; Phosphoethanolamine/phosphocholine phosphatase (Homo sapiens), Q8TCT1; recombinant PHOSPHO1, absorbance phosphatase assay; inhibition, % at 13.3 µM; 290,000 compounds, 1.1% hits; in the data active means inhibition above about 60%
# APOBEC3A confirm = APOBEC3A deaminase inhibitors, retest, confirmation, selectivity assay for APOBEC3G inhibitor project, biochemical, single concentration, fluorescence readout; shares compounds with APOBEC3A inh; inhibition, % at 20 µM; 1,400 compounds, 63% hits; recombinant A3A, ssDNA deaminase UDG fluorescence assay; AID 493151, 2011;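 active means inhibition reaching a set limit, 80% of the first screen's cutoff, at 20 µM in any replicate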;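 further: plate controls were DMSO wells with A3A for no effect and wells lacking A3A enzyme for full effect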
# UDG ctr A3A = E. coli UDG inhibitors, confirmation, counter-screen for APOBEC3A inhibitor project, biochemical, single concentration, fluorescence, FAM/TAMRA oligo. shares compounds with APOBEC3A inh. UDG counterscreen, FAM/TAMRA uracil oligo fluorescence. inhibition, % at 20 µM. 1,000 tested, under 10 active; call rule not given here
# An asterisk follows results filed as active; nt = no result shown. Only some compounds are listed: those with a hit (about 5.4% of all), similar ones and a draw of the others.
SMILES,APOBEC3A inh,ALR H2O2 inh,rCAG RNA binder,APOBEC3G inh,aDG glyco up,PHOSPHO1 inh,APOBEC3A confirm,UDG ctr A3A
CN(Cc1ccccc1)S(=O)(=O)c1cccc(C(=O)OCc2cccc(C(F)(F)F)c2)c1,nt,nt,3.9,nt,nt,nt,nt,nt
C[n+]1cc(C(=O)N2CCCCC2)ccc1/C=C/c1c[nH]c2ccccc12,75.1*,5.4,-227.9,14.1,0.1,20.8,72.6*,7.1
S=c1[nH]nc(CCc2ccccc2)n1-c1ccccc1,-5.4,-2.7,2.5,15.6,-0.4,-10.5,nt,nt
COc1ccc(CNc2ncc(-c3ccc(F)cc3)n2C)cc1OC,-8.3,53.6,-2.5,-4.9,0.3,-26.5,nt,nt
COc1ccc2c(c1)CO[C@H]([C@H](O)COC(C)=O)[C@H]2/C=C/c1ccccc1,nt,nt,3.2,nt,nt,nt,nt,nt
O=C(CSC1=NCCS1)NC1CCCCC1,49.2*,-2.3,-0.4,8.1,-0.1,-7.4,52.1*,0.1
O=C(Cc1cccs1)Nc1nnc(Cc2ccccc2)s1,63.8*,-8.3,27.2,28.7,0.1,-2.3,45.9*,-2.9
CCCCn1c(N)c(N(CC(C)C)C(=O)COC(=O)c2ccccc2NCCO)c(=O)[nH]c1=O,41.5*,-1.4,-3.0,8.0,-0.2,nt,16.7,nt
COc1ccc2cc(C)c3nnc(SCC(=O)Nc4cc(OC)c(OC)cc4C(=O)O)n3c2c1,98.7*,-15.0,3.4,-1.5,0.2,31.7,0.2,-0.2
C=CCN(Cc1ccc2c(c1)OCO2)C(C#CC1CC1)C(C)C (configuration not stated),nt,nt,3.1,nt,nt,nt,nt,nt
COC(=O)C1OC(OC2CC[C@]3(C)C(CC[C@@]4(C)[C@@H]3CC=C3[C@@H]5CC(C)(C)CC[C@]5(C(=O)OC5OC(CO)C(O)C(O)C5O)CC[C@]34C)C2(C)C)C(O)C(O)C1O[C@H]1OCC(O)C(O)C1O (some centres not stated),1.2,1.3,nt,14.7,0.9,nt,nt,nt
CS/C(N)=N/N=C/c1c(O)ccc2ccccc12,58.1*,nt,1.1,23.5,0.1,67.6*,27.2,nt
Cc1ccc(CNC(=O)CCNC(=O)c2ccc([N+](=O)[O-])cc2)cc1,45.9*,-16.1,3.3,12.3,-0.1,nt,40.6*,1.0
CCN(CC)C(=O)c1ncn(C)c1C(=O)N(CC)CC,51.3*,2.3,-1.5,27.6,0.1,nt,64.2*,-3.0
Cn1c(=O)c2[nH]c(NN=Cc3cccc(Br)c3)nc2n(C)c1=O,nt,nt,13.5,nt,-0.2,nt,nt,nt
CSc1nsc(N/N=C/c2ccccc2)c1C#N,-1.1,-1.7,22.7,-8.0,0.1,-14.8,nt,nt
O=C(CSc1ncnc2nc[nH]c12)Nc1ccccc1C(F)(F)F,56.7*,-2.3,-0.6,25.1,-0.3,79.2*,38.9*,-4.4
CCCCNc1c(CCc2ccccc2)nc2nc(C)cc(C)n12,nt,nt,13.6,nt,0.0,nt,nt,nt
O=C1CN=C(Nc2ccccc2Cl)N1Cc1ccc2c(c1)OCO2,96.0*,nt,-2.5,-1.2,0.1,-3.5,-5.6,8.7
Cc1ccc(NS(=O)(=O)c2cc(NC(=O)C(C)Oc3ccccc3)ccc2C)c(C)c1 (configuration not stated),-2.3,-6.8,0.5,4.3,0.6,6.7,nt,nt
COc1ccc2c(c1)CCc1sc(NC(=O)c3ccc(C)cc3)nc1-2,50.0*,-24.8,4.8,4.6,-0.3,-46.7,25.6,nt
Cc1ccc(C(=O)N2CCCC(Nc3ccc(C)c(C)c3)C2)c(=O)[nH]1 (configuration not stated),-4.2,-0.2,-3.1,6.1,-0.1,9.6,nt,nt
COc1ccc(C2CC(=O)C(c3ccc(Br)cc3)=CN2Cc2ccccc2)cc1 (configuration not stated),nt,nt,4.5,nt,nt,nt,nt,nt
CCN(Cc1ccc(OC)c(F)c1)C(=O)C1CCCO1 (configuration not stated),55.6*,-2.8,0.1,5.2,0.1,22.8,32.0*,-2.8
COCCCNC(=O)c1oc(=O)c2ccccc2c1-c1ccc(C)cc1,nt,nt,-2.3,nt,nt,nt,nt,nt
SMILES,APOBEC3A inh,ALR H2O2 inh,rCAG RNA binder,APOBEC3G inh,aDG glyco up,PHOSPHO1 inh,APOBEC3A confirm,UDG ctr A3A
CCn1c(C)[n+](Cc2ccccc2)c2ccc(C(=O)OC)cc21,53.2*,1.6,-2.1,15.3,-0.3,-11.2,71.4*,2.6
O=C1CCCC(O)=C1Sc1ccccc1C(=O)O,54.7*,-5.3,2.4,6.1,0.1,21.5,57.1*,-5.6
CSc1nc2sc3c(c2c(=O)n1C1CCCCC1)CCN(C)C3,47.2*,1.9,-0.9,18.5,-0.3,-13.9,20.5,nt
Cc1ccc(N2CC(C(=O)Nc3cccc(C(=O)NC4CC4)c3)CC2=O)cc1 (configuration not stated),41.2*,nt,4.2,7.0,-0.2,nt,23.0,nt
CCOC(=O)/C(C#N)=N/Nc1ccccc1OC,-4.2,-1.7,1.7,-5.8,-0.5,3.2,nt,nt
CC(=O)Nc1nnc(SCc2ccc(C(=O)Nc3ccccc3F)cc2)s1,47.7*,-6.4,1.8,19.5,0.1,-25.8,52.6*,2.7
Cc1cccc(CCNC(=O)CSc2nc3c([nH]2)c(=O)n(C)c(=O)n3C)c1,nt,nt,1.3,nt,nt,nt,nt,nt
Nn1c(SCc2ccc([N+](=O)[O-])cc2)nnc1-c1n[nH]c2c1CCC2,nt,nt,2.7,nt,nt,nt,nt,nt
NC(=S)NN=C(c1ccc(F)cc1)C1CC1,nt,nt,2.2,nt,2.5,nt,nt,nt
OC(CCCN1CCCCC1)(c1ccccc1)c1ccc(C(F)(F)F)cc1 (configuration not stated),nt,nt,-0.1,nt,0.9,nt,nt,nt
O=C(CCNC(=O)c1ccc([N+](=O)[O-])cc1)Nc1nccs1,46.7*,-1.4,1.4,13.5,-0.1,-27.7,2.2,nt
CCOC(=O)C1CCN(Cc2cnc(Oc3ccc(Cl)cc3C)s2)CC1,-1.2,-2.4,-7.4,-5.9,3.5,27.6,nt,nt
Cn1cccc1C(=O)N1CCN(S(=O)(=O)c2cccs2)CC1,nt,nt,4.3,nt,nt,nt,nt,nt
COC(=O)C1CN(Cc2cn(Cc3ccccc3)nn2)CCS(=O)(=O)N1Cc1ccc(OC)cc1 (configuration not stated),nt,nt,3.4,nt,nt,nt,nt,nt
